Results filed as inconclusive are left out. A call without a number means that no potency is given here. Calls of active or inactive are those of the source. The call rests on the fitted dose curve; in most records, active means well fitted inhibition curve with a large enough effect; inconclusive means small, poorly fitted or top-dose-only effect; inactive means flat fitted curve, though single readings scatter.
Legend:
Test in all cases: qHTS profiling for inhibitors of Plasmodium falciparum proliferation (AID 504749); further: nearly all actives have a fitted effect of over 60% in size
Settings in all cases: P. falciparum in erythrocytes, SYBR Green DNA, 72 h; series mostly up to 28.7 µM
[1] = system: CP247
How it was run: (§1)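 Three-day growth assay of blood-stage parasites in erythrocytes (0.3% parasitemia, 2.5% hematocrit) at 37 C, 5% CO2, quantified by SYBR Green DNA staining after overnight detergent lysis.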

[2] = system: CP250
How it was run: as §1

[3] = system: CP252
How it was run: as §1

[4] = system: CP256
How it was run: as §1

[5] = system: CP260
How it was run: as §1

[6] = system: CP262
How it was run: as §1

[7] = system: CP265
How it was run: as §1

[8] = system: CP266
How it was run: as §1

[9] = system: CP268
How it was run: as §1

[10] = system: CP269
How it was run: as §1

[11] = system: CP286
How it was run: as §1

[12] = system: CP291
How it was run: as §1

[13] = system: CP297
How it was run: as §1

[14] = system: CP305
How it was run: as §1

[15] = system: CP315
How it was run: as §1

[16] = system: CP325
How it was run: as §1

[17] = system: CP329
How it was run: as §1

[18] = system: CP335
How it was run: as §1

[19] = system: DFO2036
How it was run: as §1

[20] = system: DIV14
How it was run: as §1
Potency means the concentration at half of the fitted maximal effect.

| Compound | Potency [1] | Potency [2] | Potency [3] | Potency [4] | Potency [5] | Potency [6] | Potency [7] | Potency [8] | Potency [9] | Potency [10] | Potency [11] | Potency [12] | Potency [13] | Potency [14] | Potency [15] | Potency [16] | Potency [17] | Potency [18] | Potency [19] | Potency [20] |
| --- | --- | --- | --- | --- | --- | --- | --- | --- | --- | --- | --- | --- | --- | --- | --- | --- | --- | --- | --- | --- |
| O=C(O)c1ccccc1Nc1cccc(C(F)(F)F)c1 | inactive | inactive | inactive | inactive | inactive | inactive | inactive | inactive | inactive | inactive | inactive | inactive | inactive | inactive | inactive | inactive | inactive | inactive | inactive |  |
| O=C(O)[C@H](CC(=O)N1C[C@H]2CCCC[C@H]2C1)Cc1ccccc1 | inactive | inactive | inactive | inactive | inactive | inactive | inactive | inactive | inactive | inactive | inactive | inactive | inactive | inactive | inactive | inactive | inactive | inactive | inactive | inactive |
| C=CC(N)CCC(=O)O (stereo unspecified) | inactive | inactive | inactive | inactive | inactive | inactive | inactive | inactive | inactive | inactive | inactive | inactive | inactive | inactive | inactive | inactive | inactive | inactive | inactive | inactive |
| O=C(/C=C/c1ccccc1)NCCO | inactive | inactive | inactive | inactive | inactive | inactive | inactive | inactive | inactive | inactive | inactive | inactive | inactive | inactive | inactive | inactive | inactive | inactive | inactive | inactive |
| O=C(O)[C@H](O)[C@@H](O)[C@H](O)[C@H](O)CO | inactive | inactive | inactive | inactive | inactive | inactive | inactive | inactive | inactive | inactive | inactive | inactive | inactive | inactive | inactive | inactive | inactive | inactive | inactive | inactive |
| O=C(O)COc1ccc(C(=O)c2cccs2)c(Cl)c1Cl | inactive | inactive | inactive | inactive | inactive | inactive | inactive | inactive | inactive | inactive | inactive | inactive | inactive | inactive | inactive | inactive | inactive | inactive | inactive | inactive |
| O=C(OCc1ccccc1)c1ccccc1 | inactive | inactive | inactive | inactive | 3.16 µM (active) | inactive | inactive | inactive | inactive | inactive | inactive | inactive | inactive | inactive | inactive | inactive | inactive | inactive | inactive | inactive |
| Clc1ccccc1-c1nc(-c2ccncc2)no1 | inactive | inactive | inactive | inactive | inactive | inactive | inactive | inactive | inactive | inactive | inactive | inactive | inactive | inactive | inactive | inactive | inactive | inactive | inactive |  |
| Nc1cc(-c2ccncc2)c[nH]c1=O | inactive | inactive | inactive | inactive | inactive | inactive | inactive | inactive | inactive | inactive | inactive | inactive | inactive | inactive | inactive | inactive | inactive | inactive | inactive |  |
| C=CCCCCCCCCC(=O)O | inactive | inactive | inactive | inactive | inactive | inactive | inactive | inactive | inactive | inactive | inactive | inactive | inactive | inactive | inactive | inactive | inactive | inactive | inactive | inactive |
| Cc1[nH]cnc1CN1CCc2c(c3ccccc3n2C)C1=O | inactive | inactive | inactive | inactive | inactive | inactive | inactive | inactive | inactive | inactive | inactive | inactive | inactive | inactive | inactive | inactive | inactive | inactive | inactive |  |
| C#C[C@]1(O)CC[C@H]2[C@@H]3CCc4cc(O)ccc4[C@H]3CC[C@@]21C | inactive | inactive | inactive | inactive | inactive | inactive | inactive | inactive | inactive | inactive | inactive | inactive | inactive | inactive | inactive | inactive | inactive | inactive | inactive | inactive |
| C=C(Nc1ccc(OCC)cc1)Nc1ccc(OCC)cc1 | inactive | inactive | inactive | inactive | inactive | inactive | inactive | inactive | inactive | inactive | inactive | inactive | inactive | inactive | inactive | inactive | inactive | inactive | inactive | inactive |
| O=C(Nc1ccc(C(=O)O)c(O)c1)c1ccccc1 | inactive | inactive | inactive | inactive | inactive | inactive | inactive | inactive | inactive | inactive | inactive | inactive | inactive | inactive | inactive | inactive | inactive | inactive | inactive | inactive |
| CC(C(=O)O)c1ccc2c(c1)[nH]c1ccc(Cl)cc12 (stereo unspecified) | inactive | inactive | inactive | inactive | inactive | inactive | inactive | inactive | inactive | inactive | inactive | inactive | inactive | inactive | inactive | inactive | inactive | inactive | inactive | inactive |
| Cc1ccccc1CNc1ncnc2c1ncn2C1OC(CO)C(O)C1O (stereo unspecified) | inactive | inactive | inactive | inactive | inactive | inactive | inactive | inactive | inactive | inactive | inactive | inactive | inactive | inactive | inactive | inactive | inactive | inactive | inactive | inactive |
| Nc1ccc(C(=O)O)c(O)c1 | inactive | inactive | inactive | inactive | inactive | inactive | inactive | inactive | inactive | inactive | inactive | inactive | inactive | inactive | inactive | inactive | inactive | inactive | inactive | inactive |
| Cc1ccc(C(=O)c2ccc(CC(=O)O)n2C)cc1 | inactive | inactive | inactive | inactive | inactive | inactive | inactive | inactive | inactive | inactive | inactive | inactive | inactive | inactive | inactive | inactive | inactive | inactive | inactive | inactive |
| CCCCCCCCCCCCCCCC(=O)OC(C)C | inactive | inactive | inactive | inactive | inactive | inactive | inactive | inactive | inactive | inactive | inactive | inactive | inactive | inactive | inactive | inactive | inactive | inactive | inactive | inactive |
| CCCCCCOc1ccccc1C(N)=O | inactive | inactive | inactive | inactive | inactive | inactive | inactive | inactive | inactive | inactive | inactive | inactive | inactive | inactive | inactive | inactive | inactive | inactive | inactive | inactive |
| COc1ccc(-c2cc(=S)ss2)cc1 | inactive | inactive | inactive | inactive | inactive | inactive | inactive | inactive | inactive | inactive | inactive | inactive | inactive | inactive | inactive | inactive | inactive | inactive | inactive | inactive |
| COc1ccc(/C=C/C(=O)Nc2ccccc2C(=O)O)cc1OC | inactive | inactive | inactive | inactive | inactive | inactive | inactive | inactive | inactive | inactive | inactive | inactive | inactive | inactive | inactive | inactive | inactive | inactive | inactive | inactive |
| COc1cc2c3cc1Oc1cc(ccc1O)C[C@@H]1c4c(cc(OC)c(O)c4Oc4ccc(cc4)C[C@@H]3N(C)CC2)CC[N+]1(C)C | inactive | inactive | inactive | inactive | inactive | inactive | inactive | inactive | inactive | inactive | inactive | inactive | inactive | inactive | inactive | inactive | inactive | inactive | inactive | inactive |
| C=CCN1C(=O)C(CC(C)C)NC1=S (stereo unspecified) | inactive | inactive | inactive | inactive | inactive | inactive | inactive | inactive | inactive | inactive | inactive | inactive | inactive | inactive | inactive | inactive | inactive | inactive | inactive | inactive |
| Cc1ccc(O)c(-n2nc3ccccc3n2)c1 | inactive | inactive | inactive | inactive | inactive | inactive | inactive | inactive | inactive | inactive | inactive | inactive | inactive | inactive | inactive | inactive | inactive | inactive | inactive | inactive |
| Cc1c(Nc2ncccc2C(=O)O)cccc1C(F)(F)F | inactive | inactive | inactive | inactive | inactive | inactive | inactive | inactive | inactive | inactive | inactive | inactive | inactive | inactive | inactive | inactive | inactive | inactive | inactive | inactive |
| CCC1C(=O)OCC1Cc1cncn1C (stereo unspecified) | inactive | inactive | inactive | inactive | inactive | inactive | inactive | inactive | inactive | inactive | inactive | inactive | inactive | inactive | inactive | inactive | inactive | inactive | inactive | inactive |

Reference: PubChem BioAssay (NCATS)
